# Where “and” joins values, the source holds several entries; their conditions need not be identical. Equal values may be shown once. Some compounds were tested as several samples or in several runs, with calls that do not always agree. Calls of active or inactive are those of the source. Rule for the calls: active = hit-call score of the fitted dose curve at least 0.9, where 1 is the maximum; inactive = score below 0.9.
# Assay: Tanguay_ZF_120hpf_BRN: Oregon State University Tanguay Lab 120 Hour Post-fertilization zebrafish Assay for Brain Region Malformation (AID 2284402)
# Method: Tanguay_ZF_120hpf is a whole embryo, multiplexed endpoint assay using zebrafish larvae exposed for 120 hours post fertilization on a 96-well plate.Tanguay_ZF_120hpf_BRN is one of one assay component(s) measured or calculated from the Tanguay_ZF_120hpf assay. It is designed to make measurements of zebrafish development as detected with brightfield microscopy of developing zebrafish embryos.Data from the assay component Tanguay_ZF_120hpf_BRN was analyzed into 1 assay endpoints. This assay endpoint, Tanguay_ZF_120hpf_BRN, was analyzed in the positive analysis fitting direction relative to DMSO as the negative control and baseline of activity. Using a type of morphology reporter, gain-of-signal activity can be used to understand changes in developmentals as they relate to the whole embryo. To generalize the intended target to other relatable targets, this assay endpoint is annotated to the zebrafish development intended target family, where the subfamily is brain morphogenesis.
# Zebrafish husbandry: Tropical 5D wild-type adult zebrafish were housed in at an approximate density of 1000 per 100 gallon tank at the Sinnhuber Aquatic Research Laboratory, Oregon State University, Corvallis, OR. Each tank was kept at standard laboratory conditions of 28C on a 14-h light/10-h dark photoperiod in fish water consisting of reverse osmosis water supplemented with a commercially available salt (Instant Ocean). Spawning funnels were placed into the tanks the night prior, and embryos were collected and staged. To increase bioavailability, the chorion was enzymatically removed using pronase (63.6mg/ml, >/= 3.5U/mg, Sigma-Aldrich: P5147) at 4 hours post fertilization (hpf) using a custom automated dechorionator.Chemical exposures: Six hpf dechorionated embryos were placed 1 embryo per well in a 96-well plate prefilled with 90 ul of EM using automated embryo placement systems (AEPS). Ten microliters of each row of dilution plate 2 was added to 2 exposure plates. The final DMSO concentration used was 0.64% (vol/vol). Thirty-two embryos were also exposed to 5uM trimethyltin chloride (positive control). Plates were sealed to prevent evaporation and foil covered to reduce light exposure and kept in a 28C incubator. Embryos were statically exposed until 120 hpf. At 24 hpf, embryos were assessed for photomotor response using a custom photomotor response analysis tool (PRAT) and for developmental toxicity endpoints (MO24: mortality at 24 hpf, DP: developmental progression, SM: spontaneous movement, and NC: notochord distortion). At 120 hpf, locomotor activity was measured using Viewpoint Zebralab and assessed for 13 endpoints. Zebrafish acquisition and analysis program (ZAAP), a custom program designed to inventory, acquire, and manage zebrafish data, was used to collect developmental endpoints as either present or absent (i.e., binary responses were recorded). If mortality occurred for an embryo (at either 24 or 120 hpf), the non-mortality endpoints were not measured.
SMILES,AC50,outcome
O=S(=O)(O)C(F)(F)C(F)(F)C(F)(F)C(F)(F)C(F)(F)C(F)(F)F,81.8 µM (active),inactive
O=C(O)C(F)(F)C(F)(F)C(F)(F)C(F)(F)C(F)(F)F,–,inactive
O=C(O)C(F)(F)C(F)(F)C(F)(F)C(F)(F)C(F)(F)C(F)(F)C(F)(F)C(F)(F)F,–,inactive
NS(=O)(=O)C(F)(F)C(F)(F)C(F)(F)C(F)(F)C(F)(F)C(F)(F)C(F)(F)C(F)(F)F,–,inactive
O=C(O)C(F)(F)C(F)(F)C(F)(F)C(F)(F)C(F)(F)C(F)(F)C(F)(F)C(F)(F)C(F)(F)F,–,inactive
O=S(=O)(O)C(F)(F)C(F)(F)C(F)(F)C(F)(F)F,–,inactive

# Assay: Tanguay_ZF_120hpf_TCHR: Oregon State University Tanguay Lab 120 Hour Post-fertilization zebrafish Assay for Touch Responsive (AID 2284403)
# In short: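 Binary touch-response calls are made at 120 hpf in 5D wild-type zebrafish larvae. These larvae were dechorionated with pronase and exposed singly from 6 hpf in sealed, dark plates at 28 °C with 0.64% DMSO final; dead embryos are excluded.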
SMILES,AC50,outcome
O=S(=O)(O)C(F)(F)C(F)(F)C(F)(F)C(F)(F)C(F)(F)C(F)(F)F,84.8 µM (active),inactive
O=C(O)C(F)(F)C(F)(F)C(F)(F)C(F)(F)C(F)(F)F,–,inactive
O=C(O)C(F)(F)C(F)(F)C(F)(F)C(F)(F)C(F)(F)C(F)(F)C(F)(F)C(F)(F)F,–,inactive
NS(=O)(=O)C(F)(F)C(F)(F)C(F)(F)C(F)(F)C(F)(F)C(F)(F)C(F)(F)C(F)(F)F,–,inactive
O=C(O)C(F)(F)C(F)(F)C(F)(F)C(F)(F)C(F)(F)C(F)(F)C(F)(F)C(F)(F)C(F)(F)F,–,inactive
O=S(=O)(O)C(F)(F)C(F)(F)C(F)(F)C(F)(F)F,–,inactive

# Assay: Tanguay_ZF_120hpf_ANY: Oregon State University Tanguay Lab 120 Hour Post-fertilization zebrafish Assay for Any Mortality and Malformation (AID 2284404)
# In short: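 Dechorionated Tropical 5D wild-type embryos, one per well from 6 hpf, static exposure in sealed, dark plates at 28C until 120 hpf, 0.64% DMSO final. Brightfield scoring of mortality and malformations as binary presence/absence, pooling 13 morphology endpoints.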
SMILES,AC50,outcome
O=S(=O)(O)C(F)(F)C(F)(F)C(F)(F)C(F)(F)C(F)(F)C(F)(F)F,85.1 µM (active) and 71.3 µM (active),–
O=C(O)C(F)(F)C(F)(F)C(F)(F)C(F)(F)C(F)(F)F,–,inactive
O=C(O)C(F)(F)C(F)(F)C(F)(F)C(F)(F)C(F)(F)C(F)(F)C(F)(F)C(F)(F)F,–,inactive
NS(=O)(=O)C(F)(F)C(F)(F)C(F)(F)C(F)(F)C(F)(F)C(F)(F)C(F)(F)C(F)(F)F,2.59 µM (active),–
O=C(O)C(F)(F)C(F)(F)C(F)(F)C(F)(F)C(F)(F)C(F)(F)C(F)(F)C(F)(F)C(F)(F)F,8.9 µM (active),–
O=S(=O)(O)C(F)(F)C(F)(F)C(F)(F)C(F)(F)F,–,inactive

# Assay: CCTE_Padilla_ZF_Score.Craniofacial: CCTE's 144 Hour Post-fertilization zebrafish Assay Score for Craniofacial Malformation, Padilla Lab (AID 2284405)
# Method: CCTE_Padilla_ZF_Phenotype_Score is a whole embryo, multiplexed assay using zebrafish ova exposed for 144 hours post fertilization on a 96-well plate.CCTE_Padilla_ZF_Score.Craniofacial is one of one assay component(s) measured or calculated from the CCTE_Padilla_ZF_Phenotype_Score assay. It is designed to make measurements of zebrafish development as detected with brightfield microscopy of developing zebrafish embryos.Data from the assay component CCTE_Padilla_ZF_Score.Craniofacial was analyzed into 1 assay endpoints. This assay endpoint, CCTE_Padilla_ZF_Score.Craniofacial, was analyzed in the positive analysis fitting direction relative to DMSO as the negative control and baseline of activity. Using a type of viability reporter, gain-of-signal activity can be used to understand changes in developmentals as they relate to the whole embryo. To generalize the intended target to other relatable targets, this assay endpoint is annotated to the zebrafish development intended target family, where the subfamily is craniofacial morphogenesis.
# Zebrafish husbandry: Wild type adult zebrafish (Danio rerio; undefined outbred stock obtained from Aquatic Research Organisms, Hampton, NH, 03842) were housed in an AAALAC-approved animal facility at 28C with a 14:10 h light: dark cycle (lights on at 08:30 h). Adult fish (2-3 females per male; density = 15-20 adults per tank) were kept in one of several 9-liter (L) flow-through colony tanks (Aquaneering Inc., San Diego, CA). All adults in a colony tank were placed in a 2 L (static) breeding tank (Aquatic Habitats, Apopka, FL) one hour prior to light onset. Typically, adults from two to three colony tanks were mated on the same day. Two hours after light onset the adults were returned to the colony tank. All embryos were gathered from each breeder tank, pooled, and placed in a 28C water bath for 2 h, followed by two washes with 0.06% bleach (v/v) in 10% Hanks' Balanced Salt Solution (13.7 mM NaCl 0.54 mM KCl, 25 uM Na2HPO4, 130 uM CaCl2 100 um MgSO4 and 420 um NaHCO3,), hereafter referred to as Hanks' solution, for 5 min in order to remove any residual bacteria or fungi. Immediately following washing, the embryos were examined, and healthy embryos were separated from dead or unfertilized eggs and moved into fresh Hanks'. Chemical exposures: Zebrafish embryos were exposed in 96-well plates. Between 6- and 8-hours post fertilization (hpf), healthy embryos (with chorions) were transferred, one embryo per well, into 96 well (0.5 mL) microtiter plates (Cell Culture-Treated, Flat-Bottom Microplate 96 well [Corning Costar, Kennebunk, ME; Cat 09-761-145]) filled with 200 uL of Hanks' solution. A random number generator was used to assign the order in which the rows of embryos were plated in 96 well plates each week. After plating, the embryos were dosed with 0.8 uL of the chemical dosing solution then immediately sealed with AlumaSeal II (Excel Scientific Inc, Victorville, CA) to prevent volatilization of the chemicals, and then placed in a leakproof secondary container. These containers were placed in an incubator maintained on a 14:10 h light: dark cycle at 26C for rearing. On 5 dpf, live larvae were gently moved out of the plate with test chemicals and into a new 96 well mesh plate (Millipore Corp., Bedford, MA) with just the Hanks' solution. Once within the mesh well plate, the animals were rinsed with 400 uL of fresh Hanks' three times, and then the plates were covered with a non-adhesive material (Microseal A, BioRad, Hercules, CA), plate lid added, and then plate sides wrapped in Parafilm (PM992, Bermis Company, Neenah, WI), and returned to the incubator. […]
SMILES,AC50,outcome
O=S(=O)(O)C(F)(F)C(F)(F)C(F)(F)C(F)(F)C(F)(F)C(F)(F)F,81.3 µM (active),inactive
O=C(O)C(F)(F)C(F)(F)C(F)(F)C(F)(F)C(F)(F)F,–,inactive
O=C(O)C(F)(F)C(F)(F)C(F)(F)C(F)(F)C(F)(F)C(F)(F)C(F)(F)C(F)(F)F,–,inactive
NS(=O)(=O)C(F)(F)C(F)(F)C(F)(F)C(F)(F)C(F)(F)C(F)(F)C(F)(F)C(F)(F)F,–,inactive
O=C(O)C(F)(F)C(F)(F)C(F)(F)C(F)(F)C(F)(F)C(F)(F)C(F)(F)C(F)(F)C(F)(F)F,–,inactive
O=S(=O)(O)C(F)(F)C(F)(F)C(F)(F)C(F)(F)F,–,inactive
